Several values for one entry are separate records, joined by “and”; a condition that tells them apart may be missing. Equal values may be shown once. A structure can be active in one record and inactive in another. Activity calls are given as the source filed them. The calls were made as follows: active = hit-call score of the fitted dose curve at least 0.9, where 1 is the maximum; inactive = score below 0.9.
read-out: matrix metalloproteinase-10 (MMP10), MMP10 (gene 4319); assay: LTEA_HepaRG_MMP10: Life Technologies and Expression Analysis (LTEA) Assay for matrix metalloproteinase-10 (MMP10) using HepaRG (AID 2283517); conditions: mRNA level, 48 h; actives raise or lower the signal
Procedure: LTEA_HepaRG is a cell based, multiplexed-readout assay that uses HepaRG, a human liver cell line, with measurements taken at 48 hours after chemical dosing on a 96-well plate.LTEA_HepaRG_MMP10 is one of 102 assay component(s) measured in the LTEA HepaRG cell culture assay. It is a marker of Fibrosis.Data from the assay component LTEA_HepaRG_MMP10 was analyzed into 1 endpoint. This assay endpoint, LTEA_HepaRG_MMP10, was analyzed with bidirectional fitting relative to DMSO as the negative control and baseline of activity. Using a type of inducible reporter, measures of mRNA induction for gain or loss-of-signal activity can be used to understand regulation of transcription factor activity. To generalize the intended target to other relatable targets, this assay endpoint is annotated to the protease intended target family, where the subfamily is matrix metalloproteinase.
A total of 1060 chemcials from the ToxCast library were tested in eight-point concentration-response experiments. Cell culture and cytotoxicity assays were conducted at Thermo Fisher Scientific's Custom Services facility (Madison, WI). A single lot of human HepaRG cells (Thermo Fisher Scientific, Frederick, MD) was used for the cell culture experiments. 96-well format collagen type I coated plates of human HepaRG cells were prepared using established methods. Briefly, cryopreserved HepaRG cells were thawed, plated at a density of approximately 100,000 cells/well in HepaRG Thaw, Plate, and General Purpose media (HPRG770, Thermo Fisher Scientific), and incubated for 48 hours. 0.5% DMSO was selected as vehicle control to balance the requisite need of DMSO in HepaRG cultures to maintain differentiation (for example, baseline metabolism, proportions of hepatocytes vs. cholangiocytes), while enabling further hepatic receptor pathway activation (for example, PXR and CAR) in response to chemical exposure. 48 hours after plating, the culture medium was replaced with HepaRG Serum-Free Incudtion Media. Cells were exposed to each test chemical in duplicate and maintained in CO2 incubators for another 48 hours. Chemical plates were thawed to room temperature and 200x concentrations of treatment groups were prepared. 8-point conentration-reponse curves were made with the highest exposure at 100 uM, followed by half-log dilutions, all in 0.5% DMSO. Each test plate contained variouse controls, induction positive controls (1mM phenobarbital), cytotoxicity positive controls ([…] aflatoxin B1), vehicle controls (0.5% DMSO), and total lysis controls (0.5% DMSO). Cell morphology images were taken using an Essen IncuCyte FLR automated microscope, with six 96-well plates imaged in about 24 minutes. Images were captured and exported and JPEG files. Spent culture media was transfered to black-well plates for the LDH assay, and remaining media was sorted at -80 C for later use. Cells were treated with RLT buffer and frozen until shipped for gene expression analysis. Total RNA was isolated from the cell suspension in 75 uL of Buffer RLT (Qiagen, Germantown, MD 20874) by Quintiles/Expression Analysis (Durham, NC) using a custom isolation procedure. Total RNA from each plate well was transferred to a preamplification plate. Fluidigm's 96.96 Dynamic ArrayTM (Fluidigm, Amsterdam, the Netherlands) technology was used for gene expression analyses by quantitative reverse transcription polymerase chain reaction (qRT-PCR, performed by Quintiles/Expression Analysis, Durham, NC)89. Standard TaqManTM Assays (Applied Biosystems/ThermoFisher Scientific, Foster City, CA) were used to assess the expression of 93 genes selected based on their selectivity and sensitivity to important hepatic receptors known to be modulated by environmental chemicals; importance in human hepatocyte functionality; and hepatotoxicity. […]

Row | Structure (SMILES) | outcome | AC50
1 | O=C(O)C(F)(F)C(F)(F)C(F)(F)C(F)(F)C(F)(F)C(F)(F)C(F)(F)F | inactive | –
2 | CC1(c2ccc(Oc3ccccc3)cc2)OC(=O)N(Nc2ccccc2)C1=O (stereo not given) | – | 26.1 µM (active)
3 | CCC(C)(C)C(=O)OC1=C(c2ccc(Cl)cc2Cl)C(=O)OC12CCCCC2 | inactive | –
4 | O=S(=O)(O)C(F)(F)C(F)(F)C(F)(F)C(F)(F)C(F)(F)C(F)(F)C(F)(F)C(F)(F)F | inactive | 87.5 µM (active) and 83.7 µM (active)
5 | CN1CSC(=S)N(C)C1 | inactive | –
6 | Clc1ccccc1-c1nnc(-c2ccccc2Cl)nn1 | inactive | –
7 | CC(C)N(C(=O)COc1nnc(C(F)(F)F)s1)c1ccc(F)cc1 | inactive | –
8 | Oc1cc(Cl)ccc1Oc1ccc(Cl)cc1Cl | inactive | 89 µM (active)
9 | O=C(O)COc1ccc(Cl)cc1Cl | inactive | –
10 | CC(C)OC(=O)Nc1cccc(Cl)c1 | inactive | –
11 | Oc1ccc(Cl)cc1Cc1ccccc1 | inactive | –
12 | CC1(C)C(C=C(Cl)Cl)C1C(=O)OC(C#N)c1ccc(F)c(Oc2ccccc2)c1 (stereo not given) | inactive | –
13 | CCN(CC)C(=O)SCc1ccc(Cl)cc1 | inactive | –
14 | CNC(=O)Oc1cccc(N=CN(C)C)c1 | inactive | –
15 | CCc1ccc(C(=O)NN(C(=O)c2cc(C)cc(C)c2)C(C)(C)C)cc1 | inactive | –
16 | CNC(=O)/C=C(\C)OP(=O)(OC)OC | inactive | –
17 | OCCOc1ccccc1 | inactive | –
18 | O=C(NC(=O)c1c(F)cccc1F)Nc1ccc(OC(F)(F)C(F)OC(F)(F)F)c(Cl)c1 (stereo not given) | inactive | –
19 | O=C(O)CCCOc1ccc(Cl)cc1Cl | inactive | –

Row | Structure (SMILES) | outcome | AC50
20 | CCC(C)(NC(=O)c1cc(Cl)c(C)c(Cl)c1)C(=O)CCl (stereo not given) | – | 50.2 µM (active)
21 | CC[C@H](C)[C@H]1O[C@]2(C=C[C@@H]1C)C[C@@H]1C[C@@H](C/C=C(\C)[C@@H](O[C@H]3C[C@H](OC)[C@@H](O[C@H]4C[C@H](OC)[C@@H](O)[C@H](C)O4)[C@H](C)O3)[C@@H](C)/C=C/C=C3\CO[C@@H]4[C@H](O)C(C)=C[C@@H](C(=O)O1)[C@]34O)O2 (tested in a mixture with another compound) | – | 11.7 µM (active)
22 | C#CCN1C(=O)COc2cc(F)c(N3C(=O)C4=C(CCCC4)C3=O)cc21 | inactive | –
23 | O=C(Nc1ccccc1)Nc1cnns1 | inactive | –
24 | C[C@H]1[C@H](c2ccc(Cl)cc2)SC(=O)N1C(=O)NC1CCCCC1 | – | 79.5 µM (active)
25 | Cc1[nH]c(=O)n(C(C)(C)C)c(=O)c1Cl | inactive | –
26 | CCCN(CCC)c1c([N+](=O)[O-])cc(C(F)(F)F)cc1[N+](=O)[O-] | inactive | –
27 | CCC(C)Nc1c([N+](=O)[O-])cc(C(C)(C)C)cc1[N+](=O)[O-] (stereo not given) | inactive | –
28 | N#CN | inactive | –
29 | O=S1OCC2C(CO1)C1(Cl)C(Cl)=C(Cl)C2(Cl)C1(Cl)Cl (stereo not given) | inactive | –
30 | CNC(=O)CSP(=S)(OC)OC | inactive | –
31 | O=[N+]([O-])c1c(Cl)c(Cl)c(Cl)c(Cl)c1Cl | inactive | –
32 | CCCN(CCOc1c(Cl)cc(Cl)cc1Cl)C(=O)n1ccnc1 | – | 57.8 µM (active)
33 | COP(=O)(OC)OC=C(Cl)Cl | inactive | –
34 | CNC(=O)Oc1ccccc1OC(C)C | inactive | –
35 | COP(=S)(OC)Oc1ccc(SC)c(C)c1 | inactive | –
36 | ClC1C(Cl)C(Cl)C(Cl)C(Cl)C1Cl (stereo not given) | inactive | –
37 | CC(C)(C)C(O)C(Oc1ccc(Cl)cc1)n1cncn1 (stereo not given) | inactive | –
38 | CCOCN(C(=O)CCl)c1c(C)cccc1CC | inactive | –
